Source: PubChem BioAssay (National Center for Advancing Translational Sciences (NCATS))
Most compounds without a hit are left out; they make up all but 7.5% or so of the library.
ELG1 genotoxic: qHTS screen for small molecules that induce genotoxicity in human embryonic kidney (HEK293T) cells expressing luciferase-tagged ELG1; HEK293T ELG1-luciferase reporter, luminescence, 16 h; Potency, µM (series often up to 46 µM), for the others: at the top dose activity change, positive = activation, usual class: activators; 330,000 tested, 1.3% active; note: % of control where 0% means no effect; nearly all actives have a fitted effect of over 60% in size
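Step 1: seed 2,000 HEK293T ELG1-luciferase cells per well. Step 2: add compound or DMSO, incubate 16 hr at 37 °C. Step 3: ONE-Glo, 30 min at room temperature, read luminescence.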
SMN2 splice enh: qHTS Assay for Enhancers of SMN2 Splice Variant Expression; HEK293 SMN2-luciferase splicing reporter, luminescence, 30-36 h; Potency, µM (highest dose often 46.1 µM), inactives show at the top dose activity change, positive = activation, usual class: activators; 210,000 tested, 2.8% active; note: % of control where 0% means no effect; nearly all actives have a fitted effect of over 55% in size
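HEK293 cells carry an SMN2 […]–luciferase reporter in which exon 7 inclusion puts luciferase in frame. Cells were plated 10-12 h before compound addition, then incubated 30-36 h at 37C. ONE-Glo luminescence was read; sodium butyrate at 4.5 mM final served as control.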
Rab9 prom act: qHTS Assay for Rab9 Promoter Activators. Huh7 Rab9 promoter-luciferase reporter, luminescence, 24 h. Potency, µM (doses to about 9.22 µM), for inactives: at the highest dose activation, negative = inhibition, most hits filed as activators. 320,000 tested, 2.8% active; note: % of control where 0% means no effect; nearly all actives have a fitted effect of over 60% in size
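Steps: seed 1500 Huh7 Rab9-luc cells per well, rest 2 h at 37 °C; add compound in DMSO; incubate 24 h; add luciferase reagent, 10 min ambient; read luminescence.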
NPC1 prom act: qHTS Assay for NPC1 Promoter Activators | Huh7 NPC1 promoter luciferase reporter, 24 h | Potency, µM (series often up to 9.22 µM), for inactives: at the highest dose activation, actives largely listed as activators | 320,000 tested, 2.4% active; note: % of control where 0% means no effect; nearly all actives have a fitted effect of over 60% in size
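Huh7 reporter cells (NPC1 promoter driving luciferase) are dosed with compound for 24 h at 37 °C, 5% CO2; luciferase detection reagent is then added and luminescence measured after 10 min at ambient temperature.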
KinaseGlo FLuc: Counterscreen for Luciferase (Kinase-Glo TM) Inhibition; Luciferin 4-monooxygenase (Photuris pensylvanica), Q27757; Kinase-Glo luciferase, ATP luminescence, 8 min; Potency, µM (titrated, usually from 38.3 µM), for the others: at the top dose activity change, negative = inhibition, most hits filed as inhibitors; 200,000 tested, 0.28% active; AID 1379, 2008; note: % is set by controls: 0 for no effect and ±100 for the full control effect; nearly all actives have a fitted effect of over 60% in size
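Substrate mix (final 50 mM imidazole pH 7.2, 50 mM KCl, 7 mM MgCl2, 10 uM ATP, 0.01% Tween 20, 0.05% BSA) plus pin-tool compound, then Kinase-Glo detection mix; 8 min ambient, luminescence read.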
FLuc modulator: qHTS profiling assay for firefly luciferase inhibitor/activator using purifed enzyme and Km concentrations of substrates (counterscreen for miR-21 project); purified FLuc, Km substrates, luminescence inhibition; Potency, µM (top dose mostly 57.5 µM), for the others: top-dose activity change, negative = inhibition, most hits filed as inhibitors; 360,000 tested, 6.9% active; AID 588342, 2011;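 note: plate controls were vehicle for no effect and reference inhibitor for full effect; nearly all actives have a fitted effect of over 55% in size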
Target sequence (P08659 whole entry, looked up): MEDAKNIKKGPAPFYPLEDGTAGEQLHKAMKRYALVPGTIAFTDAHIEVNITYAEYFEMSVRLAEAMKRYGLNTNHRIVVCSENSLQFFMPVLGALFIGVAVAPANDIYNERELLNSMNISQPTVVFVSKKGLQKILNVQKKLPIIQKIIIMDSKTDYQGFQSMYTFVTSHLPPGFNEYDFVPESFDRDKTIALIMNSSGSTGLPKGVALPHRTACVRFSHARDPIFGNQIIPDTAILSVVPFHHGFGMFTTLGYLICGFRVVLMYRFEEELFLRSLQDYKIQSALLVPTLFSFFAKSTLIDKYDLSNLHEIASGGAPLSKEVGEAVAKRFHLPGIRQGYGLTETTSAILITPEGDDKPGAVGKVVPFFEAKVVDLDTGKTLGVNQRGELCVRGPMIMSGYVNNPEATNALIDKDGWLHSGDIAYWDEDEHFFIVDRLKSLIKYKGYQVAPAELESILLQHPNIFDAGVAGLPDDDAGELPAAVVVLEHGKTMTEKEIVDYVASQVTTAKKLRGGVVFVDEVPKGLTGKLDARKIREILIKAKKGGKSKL
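Purified P. pyralis luciferase (10nM final) with 10uM D-luciferin and 10uM ATP (Km levels) in 50mM Tris acetate pH 7.5, 10mM Mg acetate, 0.01% Tween-20, 0.05% BSA; qHTS 6-point titration, ~60 µM downward; luminescence read.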
Active calls of the source: *; u = inconclusive; x = no result shown; [ ] = dose if it differs, or a comment. Calls come from the whole dose curve; as a rule, active = well fitted curve in the direction sought with a large enough effect; inconclusive = small, poorly fitted or top-dose-only effect, or another doubt; inactive = no such curve, though single readings can be large; an effect the other way counts as inactive or inconclusive. Potency is the fitted concentration of half-maximal effect.

SMILES | ELG1 genotoxic | SMN2 splice enh | Rab9 prom act | NPC1 prom act | KinaseGlo FLuc | FLuc modulator
O=C(Nc1ccc2c(c1)OCO2)C(c1ccc(Cl)cc1)N1CCC2(CC1)OCCO2 (stereo not given) | 1% | -4% | 18% | -5% | -1% | -1%
O=c1[nH]c(-c2ccccc2)nc2sc(-c3ccccc3)cc12 | u | u | u | -11% | 1% | u
CN(C)c1ccc(N=Cc2nc(-c3ccccc3)oc2OC(=O)c2ccccc2)cc1 | u | 11µM* | u | u | -6% | u
Nc1nonc1-c1noc(-c2ccccc2Br)n1 | u | u | 5% | 13% | -3% | 17µM*
CC[C@]12c3[nH]c4ccc(OC)cc4c3CCN1C(=O)C(CC(=O)NCCC1=CCCCC1)C[C@@H]2C(=O)N1CCN(C(=O)C2CC2)CC1 (stereo not given in full) | 2% | x | x | x | x | x
COCCCNC(=O)C1CCCN(c2nn3cc(-c4ccc(C)cc4)nc3s2)C1 (stereo not given) | x | x | x | x | x | 8.5µM*
CCCN(CCO)C1CCN(CCc2ccccc2)CC1 | 0% | x | 3% | -5% | x | -1%
COCCNC(=O)c1nn(-c2ccc(C)cc2)c(=O)n(C)c1=O | x | x | x | x | x | -2%
Cc1cc([N+](=O)[O-])ccc1N=Nc1c(N)[nH]n(-c2ccccc2)c1=O | -1% | 2% | -2% | 8% | -4% | -6%
Cc1nc2sc(C(N)=O)c(N)c2c(C)c1CC(=O)c1ccccc1 | -6% | 24% | 2.8µM* | 3.5µM* | 1% | 17µM*
COc1ccc(-c2noc(N3CCCC(C(=O)Nc4ccc(C(C)=O)cc4)C3)n2)cc1 (stereo not given) | 3% | x | 27% | 23% | x | 11µM*
c1ccc(-c2noc(CCC3CCCC3)n2)cc1 | u | 19% | u | 14% | 1% | 11µM*
COc1ccc(CC(=O)Nc2ccc(-c3csc(C)n3)cc2)cc1 | 2% | x | 1% | 1% | -4% | -6%
CC1=C(C(=O)Nc2ccc(C)cc2C)C(c2ccc(Br)cc2)n2ncc(C(=O)Nc3cccc(C)c3)c2N1 (stereo not given) | x | x | x | x | x | -2%
COc1ccc(/C=C/C(=O)OC(C)C(=O)c2ccccc2)cc1OC (stereo not given) | 12% | x | -3% | 0% | x | -16%
COc1ccc(-c2cc(-c3cc(C)ccc3O)[nH]n2)cc1 | u | x | -36% | -23% | 1% | 12µM*
Cc1ccc(-c2csc(N=C(N)N)n2)cc1 | 14% | x | u | u | x | 15µM*
O=C(COC(=O)C1CCCCC1)Nc1ccc(N2CCCCC2)cc1 | 6% | -6% | 14% | 16% | 0% | 21µM*
O=C(Nc1nnc(Cc2ccccc2F)s1)c1ccccc1Cl | 3% | x | 6% | 1% | x | -3%
O=c1oc2ccccc2n1CSc1nc2ccccc2s1 | u | 14% | 4µM* | 2.8µM* | -2% | 12µM*
COc1ccccc1-c1coc2cc(O)cc(O)c2c1=O | 16µM* | 25% | u | 21% | -3% | 21µM*
CCOC(=O)c1ccc(NC(=O)c2cc(=O)c3ccc(C)c(C)c3o2)cc1 | x | 1% | x | x | x | -5%
C(=N\Nc1nc(-c2ccccc2)cs1)/c1cccs1 | 16µM* | 7.9µM* | u | 21% | -4% | 5.4µM*
COc1ccc(/C(N)=N/OC(=O)Cc2cccs2)cc1 | u | u | 3.2µM* | u | 0% | 12µM*
Cc1ccn2cc(-c3ccc(NC(=O)c4ccco4)cc3)nc2c1 | u | 4.5µM* | 1.4µM* | 3.2µM* | -13% | 3.4µM*
SMILES | ELG1 genotoxic | SMN2 splice enh | Rab9 prom act | NPC1 prom act | KinaseGlo FLuc | FLuc modulator
Cc1ccn2c(Nc3ccc4c(c3)OCCO4)c(-c3ccc(C)o3)nc2c1 | x | u | x | x | x | 13µM*
Cc1ccc(OCc2cc(C(=O)N3CCC(Oc4cccnc4)CC3)no2)cc1C | -4% | x | 0% | -4% | x | -19%
COC(=O)N/N=C/c1cc(C)n(-c2ccccc2)c1C | u | -1%[1.84 µM] | u | 25% | -1% | 8.5µM*
S=C(NCCSCc1c(Cl)cccc1Cl)Nc1ccccc1 | -10% | 14% | -1% | -1% | -8% | -12%
Clc1ccc(CSc2cc3c(nn2)-c2ccccc2CC3)cc1 | 6% | 12% | 28% | u | 4% | 12µM*
Cc1ccccc1-c1cc(Nc2ccc(F)cc2)ncn1 | x | 15% | x | x | 2% | x
Cn1c(C(=O)NCCc2c[nH]c3ccccc23)cc2sccc21 | 15µM* | 25% | u | u | 2% | 12µM*
CCOC(=O)C1CCCN(C/C(O)=C(\C#N)c2nc(-c3ccc(Cl)cc3)cs2)C1 (stereo not given) | -6% | -12% | -6% | 0% | 2% | 0%
COc1cccc(NC(=O)c2nn(-c3ccc(C)cc3)c(=O)n(C)c2=O)c1 | x | x | x | x | x | -2%
COc1ccc(NC(=O)CCN2C(=O)c3ccccc3C2=O)cc1 | 0% | x | 4% | -5% | x | 4%
CCOc1ccc(C(=O)NCc2ccco2)cc1 | u | 9% | 22% | 22% | -8% | u
CCOc1ccc(/C=N/NC(=O)c2csc(C)c2C)c(OCC)c1 | 1% | -14% | 0% | -2% | -1% | -17%
CC(=O)c1cccc(Nc2nc(-c3cccc([N+](=O)[O-])c3)cs2)c1 | 1.5µM* | 11µM* | 21% | 5% | 5% | -4%
CCC1CCc2sc(C(=O)NNC(=O)c3ccncc3)cc2C1 (stereo not given) | -1% | x | -4% | 1% | x | 17µM*
CC(C)(C)c1nnc(NC(=O)c2ccc(Cl)nc2)s1 | 16% | x | 4.5µM* | 23% | 9% | u
CC(C)=CCC1=C(O)c2ccccc2C(=O)C1=O | x | 4µM* | x | x | -4% | x
Cc1c(C(=O)Nc2cccc(N(C)S(C)(=O)=O)c2)cccc1[N+](=O)[O-] | 0% | x | 0% | 1% | x | 0%
Cc1ccc(NC(=O)Nc2cnccn2)cc1C | 8% | x | u | 20% | x | 21µM*
CC(=O)Nc1ccc(OC(=O)CC2SC(=O)NC2=O)cc1 (stereo not given) | 1% | 4% | -1% | 1% | 1% | -4%
CCCCC(CC)CNC(=O)c1ccc2c(=O)n(CCOC)c(=O)[nH]c2c1 (stereo not given) | x | 4µM* | x | x | x | -5%
N/C(=N\OC(=O)c1ccc(Cl)cc1Cl)c1cccnc1 | 2.6µM* | x | 1.6µM* | 1.4µM* | -12% | 1.2µM*
Cc1c(CC(=O)NCCCC(=O)O)c(=O)oc2cc3occ(-c4ccccc4)c3cc12 | 4% | x | 7% | 0% | x | 19µM*
COC(=O)[C@H](Cc1c[nH]c2ccccc12)NC(=O)NCc1ccc(OC)cc1 | 0% | x | -4% | -5% | x | u
O=C(Nc1ccc2c(c1)OCO2)c1cc(-c2ccncc2)nc2ccccc12 | -2% | 13% | 5% | 2% | -7% | u
